Conditions in all cases: mRNA level, 48 h; actives raise or lower the signal
Read-out in assay [1]: adenosine kinase (ADK) gene, ADK (gene 132)
The assay can be described thus: LTEA_HepaRG_ADK: Life Technologies and Expression Analysis (LTEA) Assay for adenosine kinase (ADK) gene using HepaRG (AID 2283471). Put shortly:
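HepaRG (human liver), 48 h chemical exposure, 8-pt half-log series, top 100 uM, 0.5% DMSO vehicle. Readout: ADK mRNA by qRT-PCR vs housekeeping genes; bidirectional curve fit relative to DMSO baseline.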

Read-out in assay [2]: Alpha-fetoprotein (AFP) gene, AFP (gene 174)
The assay can be described thus: LTEA_HepaRG_AFP: Life Technologies and Expression Analysis (LTEA) Assay for Alpha-fetoprotein (AFP) gene using HepaRG (AID 2283472). Put shortly:
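AFP transcript measured by TaqMan qRT-PCR with three housekeeping genes for normalization, after 48 h chemical treatment of HepaRG cells (top 100 uM, half-log steps, 0.5% DMSO). Gain or loss fitted against vehicle.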

Read-out in the next assay: BCL2L11 (gene 10018)
The assay can be described thus: LTEA_HepaRG_BCL2L11: Life Technologies and Expression Analysis (LTEA) Assay for Bcl-2 (BCL2L11) gene using HepaRG (AID 2283473). Put shortly: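 Cells were plated, cultured 48 h, switched to serum-free induction medium, then dosed in duplicate for 48 h at eight half-log concentrations up to 100 uM. Lysates underwent RNA isolation and TaqMan qRT-PCR; gain or loss versus DMSO was fitted.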

Read-out in assay [3]: Apolipoprotein A-V (APOA5) gene, APOA5 (gene 116519)
Briefly: LTEA_HepaRG_APOA5: Life Technologies and Expression Analysis (LTEA) Assay for Apolipoprotein A-V (APOA5) gene using HepaRG (AID 2283474). Put shortly:
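Human liver HepaRG cells are treated 48 h with test chemicals (100 uM top, half-log dilutions, 0.5% DMSO). APOA5 mRNA induction or loss is measured by qRT-PCR relative to vehicle.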

Read-out in assay [4]: Apoptosis regulator Bcl-2 (Homo sapiens) (UniProt P10415)
Briefly: LTEA_HepaRG_BCL2: Life Technologies and Expression Analysis (LTEA) Assay for Bcl-2 gene using HepaRG (AID 2283475). Put shortly: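 qRT-PCR of BCL2 transcript, normalized to three housekeeping genes (ACTB, GAPDH, POLR2A), after 48 h chemical exposure of HepaRG cells; concentrations top 100 uM with half-log dilutions, 0.5% DMSO vehicle, duplicates; changes up or down fitted relative to vehicle.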

Read-out in assay [5]: Bcl-2 (BID) gene, BID (gene 637)
Briefly: LTEA_HepaRG_BID: Life Technologies and Expression Analysis (LTEA) Assay for Bcl-2 (BID) gene using HepaRG (AID 2283476). The method, boiled down: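 Duplicate 48 h treatments of HepaRG cells in serum-free induction medium spanned 100 uM downward in half-log steps, 0.5% DMSO. Transcript change quantified by qRT-PCR against three housekeeping genes, fitted up or down versus DMSO.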

Read-out in assay [6]: Cytochrome P450 (CYP24A1), CYP24A1 (gene 1591)
Briefly: LTEA_HepaRG_CYP24A1: Life Technologies and Expression Analysis (LTEA) Assay for Cytochrome P450 (CYP24A1) using HepaRG (AID 2283478). Put shortly:
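Human liver HepaRG cultures receive each chemical for 48 h across an eight-point half-log series topping at 100 uM in 0.5% DMSO. Induction or suppression of CYP24A1 mRNA is scored relative to vehicle after housekeeping-gene normalization.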

Read-out in assay [7]: cysteine-aspartic acid protease (CASP8), CASP8 (gene 841)
The assay can be described thus: LTEA_HepaRG_CASP8: Life Technologies and Expression Analysis (LTEA) Assay for cysteine-aspartic acid protease (CASP8) using HepaRG (AID 2283480). Put shortly:
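Concentration-response in duplicate up to 100 uM (half-log steps, 0.5% DMSO) on differentiated HepaRG cultures for 48 h. Expression change of CASP8 mRNA is determined by TaqMan qRT-PCR with housekeeping-gene normalization.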

Read-out in a further assay: Caspase-3 (Homo sapiens) (UniProt P42574)
Briefly: LTEA_HepaRG_CASP3: Life Technologies and Expression Analysis (LTEA) Assay for cysteine-aspartic acid protease (CASP3) using HepaRG (AID 2283477). The method, boiled down:
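In HepaRG liver cells dosed for 48 h at up to 100 uM (eight-point, duplicate), CASP3 expression changes are scored by qRT-PCR. Activity is fitted in both directions with 0.5% DMSO as baseline.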

The source of these data is PubChem BioAssay (EPA / NIEHS).

Where “and” joins values, the source holds several entries; their conditions need not be identical. Equal entries are not always repeated. Calls of active or inactive are those of the source. The calls were made as follows: active = hit-call score of the fitted dose curve at least 0.9, where 1 is the maximum; inactive = score below 0.9.

Sequence of Apoptosis regulator Bcl-2 (Homo sapiens) (P10415 whole entry, looked up): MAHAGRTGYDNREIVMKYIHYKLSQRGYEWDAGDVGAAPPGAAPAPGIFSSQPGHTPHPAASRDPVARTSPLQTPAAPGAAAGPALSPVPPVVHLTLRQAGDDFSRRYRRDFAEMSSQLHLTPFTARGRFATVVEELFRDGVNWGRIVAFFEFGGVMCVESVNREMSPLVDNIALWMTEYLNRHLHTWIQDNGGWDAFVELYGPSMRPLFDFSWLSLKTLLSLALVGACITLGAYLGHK
Sequence of Caspase-3 (Homo sapiens) (P42574 whole entry, looked up): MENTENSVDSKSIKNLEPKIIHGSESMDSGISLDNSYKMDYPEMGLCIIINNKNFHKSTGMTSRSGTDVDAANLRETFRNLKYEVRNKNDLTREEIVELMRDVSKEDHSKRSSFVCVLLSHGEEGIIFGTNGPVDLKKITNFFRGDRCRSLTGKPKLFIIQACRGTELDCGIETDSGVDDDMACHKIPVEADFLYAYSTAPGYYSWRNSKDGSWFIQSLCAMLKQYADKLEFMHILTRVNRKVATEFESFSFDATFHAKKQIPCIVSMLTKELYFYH

What is called AC50 is the concentration at which the activity in the assay is half-maximal. Consider `CON(C)C(=O)Nc1ccc(Cl)c(Cl)c1`, for which the call (in [1]; in the assay with BCL2L11 (gene 10018); in assay [3]; in assay [4]; in [5]; in assay [6]) was inactive. In addition, the call in assay [7] was inactive. Further, the AC50 in assay [2] is 74.2 µM (active).

Regarding `COC(=O)C=C(C)OP(=O)(OC)OC`, the compound was classed as inactive (in assay [1]; in assay [2]; in the assay with BCL2L11 (gene 10018); in assay [4]; in [5]; with Caspase-3 (Homo sapiens)). Further, the result in assay [6] and in [7] was inactive.

For the compound `COP(=S)(OC)Oc1nc(Cl)c(Cl)cc1Cl`, the call (in assay [1]; in assay [2]; in the assay with BCL2L11 (gene 10018); in assay [3]; in assay [4]; in assay [5]) was inactive. In addition, the result in [6] and in assay [7] was inactive.

On to `CCNc1nc(Cl)nc(NCC)n1`, for which the call (in assay [1]; in [2]; with BCL2L11 (gene 10018); in assay [3]; in [4]; in [5]) was inactive. In addition, the call in assay [6] and in assay [7] was inactive.

For the compound `CO/C=C(/C(=O)OC)c1ccccc1Oc1cc(Oc2ccccc2C#N)ncn1`, the compound was classed as inactive in assay [1], in [5], in assay [6] and in [7]. In addition, the AC50 in assay [2] was 37.9 µM (active) and 69.5 µM (active) and 25.5 µM (active); with BCL2L11 (gene 10018), 84.5 µM (active) and 73.8 µM (active) and 84.6 µM (active); in assay [3], 91.8 µM (active) and 78 µM (active) and 74.3 µM (active); in [4], 86.3 µM (active) and 85.9 µM (active) and 86.9 µM (active).

`CCNc1nc(Cl)nc(NC(C)C)n1`: the call (in [1]; in assay [2]; in the assay with BCL2L11 (gene 10018); in assay [3]; in assay [4]; in [5]) was inactive. The compound was called inactive in assay [6] and in assay [7].

As for `OC(c1ccc(Cl)cc1)(c1cncnc1)c1ccccc1Cl` (centres undefined), the call (in assay [1]; with BCL2L11 (gene 10018); in assay [5]; in assay [6]) was inactive. Further, the AC50 in assay [2] is 80 µM (active); in assay [3], 72.9 µM (active); in assay [4], 75.1 µM (active); in assay [7], 50 µM (active).

For `CCCCNC(=O)OCC#CI`, the AC50 in assay [1] was 50 µM (active). The outcome (in assay [2]; with BCL2L11 (gene 10018); in [3]; in assay [4]; in [5]; in assay [6]) was inactive. Also, the outcome in assay [7] was inactive.

As to `CCOC(=O)CC(SP(=S)(OC)OC)C(=O)OCC` (centres undefined), the result (in assay [1]; in [2]; with BCL2L11 (gene 10018); in assay [3]; in assay [4]; in assay [5]) was inactive. For the same compound, the compound was classed as inactive in [6] and in assay [7].

`CC(C)Oc1cc(-n2nc(C(C)(C)C)oc2=O)c(Cl)cc1Cl`: the compound was classed as inactive (in [1]; with BCL2L11 (gene 10018); in assay [5]; in [6]; in assay [7]). The AC50 was 47.2 µM (active) in assay [2], 32.4 µM (active) in assay [3] and 81.1 µM (active) in assay [4].

Regarding `CCOP(=S)(OCC)SCn1c(=O)oc2cc(Cl)ccc21`, the outcome (in assay [1]; in [2]; in the assay with BCL2L11 (gene 10018); in assay [3]; in assay [4]; in [5]) was inactive. Further, the call in assay [6] and in assay [7] was inactive.

Regarding `C#CCOS(=O)OC1CCCCC1Oc1ccc(C(C)(C)C)cc1` (centres undefined), the AC50 in [1] was 30.1 µM (active); in assay [2] it was 29.5 µM (active); in [4] it was 81.7 µM (active); in [5], 11.4 µM (active); in assay [7], 31.3 µM (active). Also, the result (with BCL2L11 (gene 10018); in assay [3]; in assay [6]) was inactive.

Regarding `CC(C)(C)c1ccc(CSc2cnn(C(C)(C)C)c(=O)c2Cl)cc1`, the outcome in [1], in assay [5] and in assay [6] was inactive. For the same compound, the AC50 in [2] was 2.47 µM (active); with BCL2L11 (gene 10018) it was 1.93 µM (active); in [3], 12 µM (active); in assay [4], 2.89 µM (active); in [7], 12.8 µM (active).
